For seven sequences, binding signal results are on record in paper PMC4081100, “A DNA-binding-site landscape and regulatory network analysis for NAC transcription factors in Arabidopsis thaliana”.

What all share (experiment): universal protein binding microarray (PBM); transcription factors of Arabidopsis thaliana; high values mean tight binding
One test concerns the target T1, GST-ANAC092(1-176) (Arabidopsis thaliana, UniProt Q9FKA0 1-176).
T1 sequence: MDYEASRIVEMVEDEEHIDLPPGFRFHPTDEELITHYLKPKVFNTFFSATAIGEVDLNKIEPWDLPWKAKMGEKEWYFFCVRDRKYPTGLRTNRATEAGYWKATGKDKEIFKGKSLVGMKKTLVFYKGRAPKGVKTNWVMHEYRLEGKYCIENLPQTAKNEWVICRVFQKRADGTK
The settings on record: protein: recombinant; tags: GST; chain copies: 2; dsDNA, one strand shown. The method, boiled down:
(§1)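 Protein amounts were determined by A280 or anti-GST western blot after glutathione–Sepharose 4B purification of GST-tagged proteins induced in cells, with zinc acetate included for zinc-finger proteins. Duplicate runs at 200 to 500 nM final were done on custom all-10-mer Agilent 4 × 180K arrays made double-stranded by primer extension. The normalised enrichment score (E-score) over gapped and ungapped 8-mers is the measure of binding.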

The target in the next test is GST-NTL6(1-168) (Arabidopsis thaliana, UniProt Q9SCK6 1-168). To be noted: protein: recombinant; tags: GST; chain copies: 2; dsDNA, one strand shown. A digest of the protocol:
as §1

In another test the target is T2, GST-ANAC055(1-171) (Arabidopsis thaliana, UniProt Q9LDY8 1-171).
T2 sequence: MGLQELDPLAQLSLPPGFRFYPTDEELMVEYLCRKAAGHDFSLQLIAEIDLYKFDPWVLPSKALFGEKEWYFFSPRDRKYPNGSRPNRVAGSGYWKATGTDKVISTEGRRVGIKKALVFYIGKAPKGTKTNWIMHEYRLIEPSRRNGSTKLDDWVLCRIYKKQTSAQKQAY
The settings on record: protein: recombinant; tags: GST; chain copies: 2; dsDNA, one strand shown. The method, boiled down:
as §1

The target of a further test is T3, GST-ATAF1 NAC domain (Arabidopsis thaliana, UniProt Q39013 7-158).
T3 sequence: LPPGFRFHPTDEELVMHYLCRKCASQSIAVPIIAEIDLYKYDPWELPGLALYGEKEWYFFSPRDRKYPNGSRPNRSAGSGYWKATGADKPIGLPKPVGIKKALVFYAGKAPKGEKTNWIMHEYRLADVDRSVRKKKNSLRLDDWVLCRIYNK
To be noted: protein: recombinant; tags: GST; chain copies: 2; dsDNA, one strand shown. A digest of the protocol: as §1

Test [1] deals with T4, GST-ANAC092(1-285) full length (Arabidopsis thaliana, UniProt Q9FKA0 1-285).
T4 sequence: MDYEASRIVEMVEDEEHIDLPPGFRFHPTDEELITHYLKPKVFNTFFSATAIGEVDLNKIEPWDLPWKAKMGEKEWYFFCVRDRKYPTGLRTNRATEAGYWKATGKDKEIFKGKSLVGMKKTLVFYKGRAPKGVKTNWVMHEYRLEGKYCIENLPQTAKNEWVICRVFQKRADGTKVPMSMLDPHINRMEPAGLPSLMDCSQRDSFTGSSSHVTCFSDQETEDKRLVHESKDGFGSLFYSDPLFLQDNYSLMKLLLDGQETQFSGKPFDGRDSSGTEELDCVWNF
To be noted: protein: recombinant; tags: GST; chain copies: 2; dsDNA, one strand shown. The method, boiled down:
as §1

In another test the target is T5, GST-NST2(1-184) (Arabidopsis thaliana, UniProt Q9M274 1-184).
T5 sequence: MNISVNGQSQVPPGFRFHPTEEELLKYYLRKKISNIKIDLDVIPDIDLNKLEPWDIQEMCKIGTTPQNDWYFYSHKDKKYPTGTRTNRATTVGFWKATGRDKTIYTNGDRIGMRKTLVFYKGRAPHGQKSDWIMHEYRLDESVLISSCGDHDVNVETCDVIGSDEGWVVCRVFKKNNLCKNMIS
The settings on record: protein: recombinant; tags: GST; chain copies: 2; dsDNA, one strand shown. A digest of the protocol: as §1

Another test addresses T6, GST-SND1(1-203) (Arabidopsis thaliana, UniProt Q9LPI7 1-203).
T6 sequence: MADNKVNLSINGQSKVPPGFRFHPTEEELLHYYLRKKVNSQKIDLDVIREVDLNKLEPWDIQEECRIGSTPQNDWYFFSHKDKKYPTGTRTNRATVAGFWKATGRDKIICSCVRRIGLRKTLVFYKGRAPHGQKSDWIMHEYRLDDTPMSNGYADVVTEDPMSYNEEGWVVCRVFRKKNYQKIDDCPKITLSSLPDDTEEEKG
To be noted: protein: recombinant; tags: GST; chain copies: 2; dsDNA, one strand shown. A digest of the protocol:
as §1

The next test has as its target T7, GST-VND3 NAC domain (Arabidopsis thaliana, UniProt Q9FH59 12-162).
T7 sequence: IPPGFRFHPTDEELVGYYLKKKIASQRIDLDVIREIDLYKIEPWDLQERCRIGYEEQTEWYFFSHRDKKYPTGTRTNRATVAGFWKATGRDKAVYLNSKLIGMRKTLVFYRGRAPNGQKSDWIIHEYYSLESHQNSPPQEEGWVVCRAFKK
The settings on record: protein: recombinant; tags: GST; chain copies: 2; dsDNA, one strand shown. A digest of the protocol:
as §1

In another test the target is GST-WRKY1(266-371) (Arabidopsis thaliana, UniProt Q9SI37 266-371). To be noted: protein: recombinant; tags: GST; dsDNA, one strand shown. A digest of the protocol: as §1
Sequence of GST-WRKY1(266-371) (Q9SI37 266-371): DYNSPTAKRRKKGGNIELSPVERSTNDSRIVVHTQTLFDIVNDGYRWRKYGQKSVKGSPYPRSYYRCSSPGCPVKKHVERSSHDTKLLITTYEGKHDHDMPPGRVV
A further test deals with T8, GST-NTL8 NAC domain (Arabidopsis thaliana, UniProt Q9XIN7 14-156).
T8 sequence: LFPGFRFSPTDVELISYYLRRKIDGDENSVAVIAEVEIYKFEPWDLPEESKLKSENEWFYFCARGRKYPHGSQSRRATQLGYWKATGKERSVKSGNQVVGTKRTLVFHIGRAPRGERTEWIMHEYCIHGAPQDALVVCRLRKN
To be noted: protein: recombinant; tags: GST; chain copies: 2; dsDNA, one strand shown. The method, boiled down: as §1

A further test deals with T9, GST-ANAC019 NAC domain (Arabidopsis thaliana, UniProt Q9C932 14-162).
T9 sequence: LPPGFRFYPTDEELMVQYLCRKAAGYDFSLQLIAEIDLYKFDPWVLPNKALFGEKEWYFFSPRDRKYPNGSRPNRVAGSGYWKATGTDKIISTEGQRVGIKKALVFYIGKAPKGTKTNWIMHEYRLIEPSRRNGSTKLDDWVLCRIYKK
To be noted: protein: recombinant; tags: GST; chain copies: 2; dsDNA, one strand shown. A digest of the protocol: as §1

Another test addresses T10, GST-NAP(1-166) (Arabidopsis thaliana, UniProt O49255 1-166).
T10 sequence: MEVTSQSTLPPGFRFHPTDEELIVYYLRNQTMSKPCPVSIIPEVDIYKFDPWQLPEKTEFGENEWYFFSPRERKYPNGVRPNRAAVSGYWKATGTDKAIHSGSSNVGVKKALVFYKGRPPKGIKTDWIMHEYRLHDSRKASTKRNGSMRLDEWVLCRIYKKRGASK
The settings on record: protein: recombinant; tags: GST; chain copies: 2; dsDNA, one strand shown. The method, boiled down:
as §1

A further test concerns the target T11, GST-VND7 NAC domain (Arabidopsis thaliana, UniProt Q9C8W9 9-158).
T11 sequence: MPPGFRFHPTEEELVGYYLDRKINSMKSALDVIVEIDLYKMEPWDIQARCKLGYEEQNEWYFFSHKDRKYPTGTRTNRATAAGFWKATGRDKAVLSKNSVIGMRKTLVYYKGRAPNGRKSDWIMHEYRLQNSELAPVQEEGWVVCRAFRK
The settings on record: protein: recombinant; tags: GST; chain copies: 2; dsDNA, one strand shown. The method, boiled down:
as §1

Sequence of GST-NTL6(1-168) (Q9SCK6 1-168): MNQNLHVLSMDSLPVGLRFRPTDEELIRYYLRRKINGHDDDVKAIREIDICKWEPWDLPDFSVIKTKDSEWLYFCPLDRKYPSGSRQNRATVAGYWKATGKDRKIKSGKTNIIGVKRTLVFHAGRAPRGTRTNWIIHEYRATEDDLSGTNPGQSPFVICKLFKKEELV

For the sequence CAAAAGTC, the binding signal with GST-ANAC092(1-176) turned out to be 0.0755 E-score; in the test with GST-NTL6(1-168), 0.0864 E-score; with GST-ANAC055(1-171) it was 0.138 E-score; with GST-ATAF1 NAC domain, 0.222 E-score; in test [1], 0.112 E-score; in the test with GST-NST2(1-184), 0.252 E-score. Further, the results for the binding signal in the test with GST-SND1(1-203), in the test with GST-VND3 NAC domain and with GST-WRKY1(266-371) were 0.133 E-score, 0.141 E-score and 0.432 E-score, respectively.

For AAGGAATC, the binding signal was determined as 0.172 E-score with GST-ANAC092(1-176); 0.42 E-score with GST-NTL6(1-168); 0.0816 E-score with GST-ATAF1 NAC domain; 0.251 E-score in test [1]; 0.0867 E-score with GST-NST2(1-184); 0.328 E-score with GST-NTL8 NAC domain. The figures for the binding signal in the test with GST-SND1(1-203) and with GST-VND3 NAC domain were 0.292 E-score and 0.0823 E-score, respectively.

On to GTTTCCTA, for which the binding signal in the test with GST-ANAC092(1-176) is 0.118 E-score; in the test with GST-NTL6(1-168) it was 0.0734 E-score; in the test with GST-ANAC019 NAC domain, 0.158 E-score; with GST-ANAC055(1-171) it was 0.133 E-score; in the test with GST-ATAF1 NAC domain, 0.212 E-score; in [1], 0.179 E-score. The binding signal stood at 0.118 E-score with GST-NAP(1-166); 0.169 E-score with GST-NST2(1-184); 0.404 E-score with GST-NTL8 NAC domain; 0.106 E-score with GST-SND1(1-203); 0.179 E-score with GST-VND3 NAC domain.

GTCAACAA: the binding signal was determined as 0.0834 E-score with GST-NTL6(1-168); 0.163 E-score with GST-ANAC055(1-171); 0.191 E-score with GST-ATAF1 NAC domain; 0.136 E-score in test [1]; 0.075 E-score with GST-NAP(1-166); 0.101 E-score with GST-NST2(1-184). Also, the binding signal turned out to be 0.0573 E-score in the test with GST-NTL8 NAC domain, 0.177 E-score in the test with GST-SND1(1-203), 0.07 E-score with GST-VND7 NAC domain and 0.478 E-score with GST-WRKY1(266-371).

As to TCCGTCAA, the binding signal in the test with GST-ANAC019 NAC domain was 0.0961 E-score; with GST-SND1(1-203) it was 0.063 E-score; with GST-VND3 NAC domain, 0.105 E-score; with GST-WRKY1(266-371), 0.412 E-score.

As to CAAGTCAG, the binding signal in [1] turned out to be 0.11 E-score; in the test with GST-SND1(1-203), 0.0706 E-score; with GST-VND3 NAC domain, 0.0527 E-score; in the test with GST-WRKY1(266-371), 0.417 E-score.

For TGACTCAA, the binding signal with GST-NTL6(1-168) is 0.118 E-score; in the test with GST-ATAF1 NAC domain it was 0.0764 E-score; in [1], 0.131 E-score; in the test with GST-SND1(1-203), 0.0975 E-score; with GST-VND3 NAC domain, 0.113 E-score; in the test with GST-WRKY1(266-371) it was 0.419 E-score.
